# Measured values: article PMC7862700, “An all-to-all approach to the identification of sequence-specific readers for epigenetic DNA modifications on cytosine”
# Tests used:
# Assay in all cases: DAPPL (digital affinity profiling via proximity ligation, sequencing); 10 mM Tris-HCl pH 7.5, 50 mM NaCl, 1 mM DTT, 4% glycerol, room temperature, 30 min; GST-TFs on glutathione beads, 16-mer random dsDNA library, 0.1% formaldehyde crosslink after washing; high values mean tight binding
# Details in all cases: protein: recombinant; tags: N-terminal GST; dsDNA, one strand shown
# [1] = target: T1, ERF (Homo sapiens, UniProt P50548 1-548)
# T1 sequence: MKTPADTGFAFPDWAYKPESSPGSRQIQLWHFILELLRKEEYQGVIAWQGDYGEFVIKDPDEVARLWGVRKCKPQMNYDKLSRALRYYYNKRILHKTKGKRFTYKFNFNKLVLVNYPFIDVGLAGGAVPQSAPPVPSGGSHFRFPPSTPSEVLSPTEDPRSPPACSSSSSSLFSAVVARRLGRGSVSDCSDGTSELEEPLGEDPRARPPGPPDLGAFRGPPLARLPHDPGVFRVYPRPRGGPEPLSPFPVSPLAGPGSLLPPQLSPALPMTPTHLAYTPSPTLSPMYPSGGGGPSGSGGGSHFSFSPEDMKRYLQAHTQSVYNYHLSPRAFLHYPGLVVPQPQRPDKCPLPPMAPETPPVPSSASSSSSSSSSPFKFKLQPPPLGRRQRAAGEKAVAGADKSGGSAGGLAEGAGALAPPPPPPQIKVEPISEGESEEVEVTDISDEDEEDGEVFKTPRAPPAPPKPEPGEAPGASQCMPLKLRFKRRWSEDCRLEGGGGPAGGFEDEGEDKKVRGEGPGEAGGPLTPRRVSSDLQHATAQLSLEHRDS
# In short: (§1)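 Binding signal is defined as a hexamer's read frequency for one factor over its frequency for the tag-only sample. To obtain reads, GST-fused human transcription factors were expressed in yeast, captured on glutathione beads, barcoded with DNA and pooled with that sample. Pools met 200 nmole of a 16-mer random double-stranded DNA library in Tris/NaCl/DTT/glycerol buffer for 30 min at room temperature before washing, 0.1% formaldehyde crosslinking, proximity ligation (BsaI/T4 ligase, 1 h, 37 °C), PCR and Illumina NextSeq500 sequencing.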
# [2] = target: T2, ETV3L (Homo sapiens, UniProt Q6ZN32 1-361)
# T2 sequence: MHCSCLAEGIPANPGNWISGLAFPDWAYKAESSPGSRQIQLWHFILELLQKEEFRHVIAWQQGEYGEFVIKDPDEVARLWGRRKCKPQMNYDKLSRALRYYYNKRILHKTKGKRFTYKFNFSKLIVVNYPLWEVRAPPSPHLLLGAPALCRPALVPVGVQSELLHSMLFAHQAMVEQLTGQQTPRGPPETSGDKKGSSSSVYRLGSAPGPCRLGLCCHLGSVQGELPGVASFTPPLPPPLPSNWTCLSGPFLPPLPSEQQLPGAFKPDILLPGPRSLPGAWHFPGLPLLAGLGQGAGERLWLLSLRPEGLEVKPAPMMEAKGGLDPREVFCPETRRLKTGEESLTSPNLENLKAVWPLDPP
# In short: as §1
# [3] = target: T3, ETS2 (Homo sapiens, UniProt P15036 1-469)
# T3 sequence: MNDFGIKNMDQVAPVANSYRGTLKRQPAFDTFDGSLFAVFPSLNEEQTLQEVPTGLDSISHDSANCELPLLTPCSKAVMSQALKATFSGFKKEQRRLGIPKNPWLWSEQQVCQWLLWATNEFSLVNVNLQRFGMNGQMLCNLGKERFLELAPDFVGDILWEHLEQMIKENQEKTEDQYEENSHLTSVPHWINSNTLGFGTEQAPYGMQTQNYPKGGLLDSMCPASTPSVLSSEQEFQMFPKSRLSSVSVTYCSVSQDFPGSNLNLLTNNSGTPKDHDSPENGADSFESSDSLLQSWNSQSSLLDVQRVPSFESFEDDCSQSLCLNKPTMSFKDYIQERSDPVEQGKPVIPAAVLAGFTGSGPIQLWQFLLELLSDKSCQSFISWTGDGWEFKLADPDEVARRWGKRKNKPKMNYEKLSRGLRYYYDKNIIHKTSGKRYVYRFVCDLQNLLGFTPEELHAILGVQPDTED
# In short: as §1
# [4] = target: T4, SPDEF (Homo sapiens, UniProt O95238 1-335)
# T4 sequence: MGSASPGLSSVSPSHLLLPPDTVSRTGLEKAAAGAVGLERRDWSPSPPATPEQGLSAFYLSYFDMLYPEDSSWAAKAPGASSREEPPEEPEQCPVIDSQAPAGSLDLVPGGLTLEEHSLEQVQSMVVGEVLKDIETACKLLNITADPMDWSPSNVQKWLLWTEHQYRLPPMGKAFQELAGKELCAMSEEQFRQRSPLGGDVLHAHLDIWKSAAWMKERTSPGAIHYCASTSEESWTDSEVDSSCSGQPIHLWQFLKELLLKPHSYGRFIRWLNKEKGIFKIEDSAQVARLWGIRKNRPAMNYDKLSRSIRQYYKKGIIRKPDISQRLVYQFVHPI
# In short: as §1
# [5] = target: T5, ETV7 (Homo sapiens, UniProt Q9Y603 1-341)
# T5 sequence: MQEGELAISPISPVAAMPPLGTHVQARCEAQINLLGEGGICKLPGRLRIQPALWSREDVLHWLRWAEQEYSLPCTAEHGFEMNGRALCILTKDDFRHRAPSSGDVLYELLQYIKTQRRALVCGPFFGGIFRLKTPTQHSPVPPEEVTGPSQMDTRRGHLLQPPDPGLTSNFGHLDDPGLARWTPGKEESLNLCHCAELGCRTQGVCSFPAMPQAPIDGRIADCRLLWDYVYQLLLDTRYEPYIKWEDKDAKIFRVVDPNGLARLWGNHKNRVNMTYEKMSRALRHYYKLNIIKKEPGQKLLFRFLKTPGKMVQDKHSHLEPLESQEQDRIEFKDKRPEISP
# In short: as §1
# [6] = target: T6, ELF5 (Homo sapiens, UniProt Q9UKW6-2 1-255)
# T6 sequence: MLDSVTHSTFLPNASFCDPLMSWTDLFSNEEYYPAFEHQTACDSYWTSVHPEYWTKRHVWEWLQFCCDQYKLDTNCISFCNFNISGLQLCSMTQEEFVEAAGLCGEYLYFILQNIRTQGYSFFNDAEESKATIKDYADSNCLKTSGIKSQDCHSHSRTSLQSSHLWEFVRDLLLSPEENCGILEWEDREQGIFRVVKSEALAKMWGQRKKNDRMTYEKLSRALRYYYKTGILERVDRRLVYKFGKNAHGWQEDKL
# In short: as §1
# [7] = target: T7, ETV3 (Homo sapiens, UniProt P41162-2 1-143)
# T7 sequence: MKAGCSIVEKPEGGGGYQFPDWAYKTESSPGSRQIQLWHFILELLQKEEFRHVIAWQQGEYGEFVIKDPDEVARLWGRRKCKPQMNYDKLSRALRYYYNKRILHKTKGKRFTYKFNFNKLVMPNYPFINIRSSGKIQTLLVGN
# In short: as §1
# [8] = target: ETV6 (Homo sapiens, UniProt P41212 1-452)
# Sequence of ETV6 (P41212 whole entry): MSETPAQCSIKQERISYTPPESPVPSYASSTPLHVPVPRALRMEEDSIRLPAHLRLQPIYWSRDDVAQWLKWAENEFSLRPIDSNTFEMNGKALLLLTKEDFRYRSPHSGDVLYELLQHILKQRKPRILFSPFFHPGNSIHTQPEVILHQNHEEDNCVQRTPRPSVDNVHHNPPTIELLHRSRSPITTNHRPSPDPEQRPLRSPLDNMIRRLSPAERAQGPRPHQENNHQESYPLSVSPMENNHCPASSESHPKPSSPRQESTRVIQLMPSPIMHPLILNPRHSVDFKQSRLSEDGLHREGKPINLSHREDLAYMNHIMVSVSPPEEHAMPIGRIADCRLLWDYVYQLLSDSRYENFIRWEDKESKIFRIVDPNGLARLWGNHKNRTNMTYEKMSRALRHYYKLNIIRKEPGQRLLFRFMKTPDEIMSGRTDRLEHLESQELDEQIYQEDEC
# In short: as §1
Sequence,binding signal [1],binding signal [2],binding signal [3],binding signal [4],binding signal [5],binding signal [6],binding signal [7],binding signal [8]
ATGATC,"1.33 fold enrichment (6-mer frequency, TF over GST control)","1.22 fold enrichment (6-mer frequency, TF over GST control)","1.16 fold enrichment (6-mer frequency, TF over GST control)","1.27 fold enrichment (6-mer frequency, TF over GST control)","1.22 fold enrichment (6-mer frequency, TF over GST control)","1.22 fold enrichment (6-mer frequency, TF over GST control)","1.2 fold enrichment (6-mer frequency, TF over GST control)","1.19 fold enrichment (6-mer frequency, TF over GST control)"
TACTTA,"1.29 fold enrichment (6-mer frequency, TF over GST control)","1.2 fold enrichment (6-mer frequency, TF over GST control)","1.25 fold enrichment (6-mer frequency, TF over GST control)","1.14 fold enrichment (6-mer frequency, TF over GST control)","1.21 fold enrichment (6-mer frequency, TF over GST control)","1.14 fold enrichment (6-mer frequency, TF over GST control)","1.17 fold enrichment (6-mer frequency, TF over GST control)","1.28 fold enrichment (6-mer frequency, TF over GST control)"
AAGTGC,"1.22 fold enrichment (6-mer frequency, TF over GST control)","1.2 fold enrichment (6-mer frequency, TF over GST control)","1.23 fold enrichment (6-mer frequency, TF over GST control)","1.26 fold enrichment (6-mer frequency, TF over GST control)","1.32 fold enrichment (6-mer frequency, TF over GST control)","1.29 fold enrichment (6-mer frequency, TF over GST control)","1.39 fold enrichment (6-mer frequency, TF over GST control)","1.36 fold enrichment (6-mer frequency, TF over GST control)"
ATGGCT,"1.27 fold enrichment (6-mer frequency, TF over GST control)","1.37 fold enrichment (6-mer frequency, TF over GST control)","1.32 fold enrichment (6-mer frequency, TF over GST control)","1.23 fold enrichment (6-mer frequency, TF over GST control)","1.34 fold enrichment (6-mer frequency, TF over GST control)","1.25 fold enrichment (6-mer frequency, TF over GST control)","1.33 fold enrichment (6-mer frequency, TF over GST control)","1.38 fold enrichment (6-mer frequency, TF over GST control)"
GTGGCT,"1.18 fold enrichment (6-mer frequency, TF over GST control)","1.07 fold enrichment (6-mer frequency, TF over GST control)","1.14 fold enrichment (6-mer frequency, TF over GST control)","1.03 fold enrichment (6-mer frequency, TF over GST control)","1.1 fold enrichment (6-mer frequency, TF over GST control)","1.03 fold enrichment (6-mer frequency, TF over GST control)","1.12 fold enrichment (6-mer frequency, TF over GST control)","1.07 fold enrichment (6-mer frequency, TF over GST control)"
TGACAA,"1.23 fold enrichment (6-mer frequency, TF over GST control)","1.34 fold enrichment (6-mer frequency, TF over GST control)","1.27 fold enrichment (6-mer frequency, TF over GST control)","1.21 fold enrichment (6-mer frequency, TF over GST control)","1.31 fold enrichment (6-mer frequency, TF over GST control)","1.23 fold enrichment (6-mer frequency, TF over GST control)","1.26 fold enrichment (6-mer frequency, TF over GST control)","1.23 fold enrichment (6-mer frequency, TF over GST control)"
ATTGGG,"1.31 fold enrichment (6-mer frequency, TF over GST control)","1.15 fold enrichment (6-mer frequency, TF over GST control)","1.12 fold enrichment (6-mer frequency, TF over GST control)","1.19 fold enrichment (6-mer frequency, TF over GST control)","1.11 fold enrichment (6-mer frequency, TF over GST control)","1.11 fold enrichment (6-mer frequency, TF over GST control)","1.15 fold enrichment (6-mer frequency, TF over GST control)","1.16 fold enrichment (6-mer frequency, TF over GST control)"
